Consider 18 molecules from PubChem BioAssay (Tox21).

Experiment [1] in a line: qHTS assay to identify small molecule antagonists of the retinoid acid receptor (RAR) signaling pathway - cell viability counter screen (AID 1159551). Also: % is scaled to controls: 0 for no effect and ±100 for the full control effect; nearly all actives have a fitted effect of over 35% in size. A digest of the protocol: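 Measured by luminescent ATP detection, viability reflects C3RL4 cells treated 6 h at 37 C with test chemicals in the presence of 1 uM (final) retinol.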
On the technique in general: Quantitative high-throughput screening tests each substance at several concentrations.

Experiment [2] in a line: qHTS assay to identify small molecule antagonists of the retinoic acid receptor (RAR) signaling pathway (AID 1159552; also: % is scaled to controls: 0 for no effect and ±100 for the full control effect; nearly all actives have a fitted effect of over 50% in size). A digest of the protocol: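 Antagonism of retinol-induced RARE reporter activity was measured in C3RL4 cells. Exposure to compounds and 1 uM final retinol lasted 6 hr at 37 C, with luminescence as endpoint.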
Experiment [3] in a line: qHTS assay to identify small molecule agonists of the retinoic acid receptor (RAR) signaling pathway (AID 1159553). Also: potency is read from the fitted curve at half-maximal effect. As to activation: % is scaled to controls: 0 for no effect and ±100 for the full control effect. An outline of the steps: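 6 hr compound exposure (DMSO vehicle) of overnight-plated C3RL4 RARE-luc cells at 37 C; luminescence quantified after 30 min RT with luciferase reagent.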
The nature of experiment [4]: qHTS assay to identify small molecule antagonists of the estrogen related receptor (ERR) signaling pathway from Tox21 library - cell viability counter screen (AID 1224834). Also: nearly all actives have a fitted effect of over 30% in size. Also: potency is read from the fitted curve at half-maximal effect. As to viability change, negative = cytotoxic: % is scaled to controls: 0 for no effect and ±100 for the full control effect. A digest of the protocol: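 Seeded ERR cells were rested 6 h at 37 C/5% CO2 before compounds, positive and negative controls or DMSO were added. Incubation continued for 17.5 h, and viability was then quantified by CellTiter-Fluor fluorescence.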

In experiment [5] the target is Luciferin 4-monooxygenase (Photinus pyralis) (UniProt P08659). Put plainly: qHTS assay to identify small molecule inhibitors of firefly luciferase (AID 1224835). Also: series mostly up to about 120 µM; % is scaled to controls: 0 for no effect and ±100 for the full control effect; nearly all actives have a fitted effect of over 25% in size. An outline of the steps:
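Inhibition of purified Photinus luciferase is measured by luminescence. Substrate levels (D-luciferin, ATP) sit at their KM values. Each compound is tested in a concentration series.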

Experiment [6] is described as follows: qHTS assay to identify small molecule agonists of the constitutive androstane receptor (CAR) signaling pathway - cell viability counter screen (AID 1224836). Also: series mostly up to about 92 µM; % is scaled to controls: 0 for no effect and ±100 for the full control effect; nearly all actives have a fitted effect of over 45% in size. An outline of the steps:
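Double-stable HepG2 hepatoma cells (hCAR plus CYP2B6-2.2kb) are treated for 23 h at 37 C with test compounds in 15-point concentration series. PK11195 at 0.75 uM final is co-added. Cell viability is quantified by CellTiter-Fluor.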

Experiment [7] can be described thus: qHTS assay to identify small molecule antagonists of the constitutive androstane receptor (CAR) signaling pathway - cell viability counter screen (AID 1224837). Also: series mostly up to about 92 µM; % is scaled to controls: 0 for no effect and ±100 for the full control effect; nearly all actives have a fitted effect of over 45% in size. A digest of the protocol: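 To flag cytotoxic false antagonists, HepG2 hCAR/CYP2B6-2.2kb cells were treated 23 hr with 15-concentration compound series and 50 nM CITCO at 37 C/5% CO2; CellTiter-Fluor fluorescence was the measured end point.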

Experiment [8] in a line: qHTS assay to identify small molecule antagonists of the estrogen related receptor signaling pathway with the pleiotropic PPARgamma coactivator (PGC) from Tox21 10K library - cell viability counter screen (AID 1224840; active = well fitted cell-killing curve with a large enough effect in the repeat runs, not every such curve was filed as active; also: % is scaled to controls: 0 for no effect and ±100 for the full control effect; nearly all actives have a fitted effect of over 40% in size). An outline of the steps: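 Seeded PGC/ERR cells (2,000/well, 6 h, 37 C/5% CO2) get compound by pin tool; 17.5 h incubation at 37 C; CellTiter-Fluor added, 30 min, fluorescence measured.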

Experiment [9] concerns the target Nuclear receptor subfamily 1 group I member 3 (Homo sapiens) (UniProt Q14994). Put plainly: qHTS assay to identify small molecule antagonists of the constitutive androstane receptor (CAR) signaling pathway (AID 1224838).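 Also: HepG2 cells stably expressing hCAR with CYP2B6 luciferase reporter stimulated by CITCO; nearly all actives have a fitted effect of over 40% in size.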 Also: potency is read from the fitted curve at half-maximal effect. An outline of the steps: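 Human hepatoma HepG2 cells expressing hCAR and a CYP2B6 promoter (2.2 kb) luciferase construct; compound titration (15 points) with 50 nM CITCO final, 24 h at 37 C/5% CO2; luminescence via ONE-Glo after 30 min at room temperature.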

Experiment [10] shares this target. The experiment in a line: qHTS assay to identify small molecule agonists of the constitutive androstane receptor (CAR) signaling pathway (AID 1224839). Also: nearly all actives have a fitted effect of over 15% in size. Also: potency is read from the fitted curve at half-maximal effect. A digest of the protocol: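 Readout: firefly luciferase luminescence via ONE-Glo. System: HepG2 double-stable for hCAR and CYP2B6-2.2kb. Conditions: 15-point compound titration, PK11195 at 0.75 uM final, 24 h incubation.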

Experiment [11] is described as follows: qHTS assay to identify small molecule antagonists of the estrogen related receptor signaling pathway with the pleiotropic PPARgamma coactivator (PGC) from Tox21 10K library (AID 1224841; call rule not given here; also: actives are mostly falling curves and most rising ones were filed inactive; nearly all actives have a fitted effect of over 50% in size; also: potency is read from the fitted curve at half-maximal effect). A digest of the protocol:
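Test chemicals dissolved in DMSO were applied to pre-incubated (6 h) PGC/ERR cells at 2,000 cells/well for an 18 h, 37 C treatment; reporter luminescence was then read using One-Glo.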

A short description of experiment [12]: qHTS assay to identify small molecule agonists of the RXR signaling pathway - cell viability counter screen (AID 1159529). Also: nearly all actives have a fitted effect of over 50% in size. Also: potency is read from the fitted curve at half-maximal effect. A digest of the protocol:
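Counter screen: CellTiter-Glo luminescence. Cells: RXR-alpha-UAS-bla HEK 293T. Medium: 2% charcoal-stripped FBS. Treatment: 16 h, 37 C. Reagent incubation: 30 min, RT.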

Experiment [13] is described as follows: qHTS assay to identify small molecule agonists of the estrogen related receptor signaling pathway with the pleiotropic PPARgamma coactivator (PGC) from Tox21 10K library (AID 1224842). Also: % is scaled to controls: 0 for no effect and ±100 for the full control effect; nearly all actives have a fitted effect of over 15% in size. An outline of the steps:
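Luminescence from One-Glo (30 min, room temperature) measured after PGC/ERR cells had 18 h at 37 C with pinned compound (23 nL in DMSO). Cells had been seeded at 2,000 per well and pre-incubated 6 h.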

Experiment [14] can be described thus: qHTS assay to identify small molecule antagonists of the estrogen related receptor (ERR) signaling pathway (AID 1224819; also: potency is read from the fitted curve at half-maximal effect; nearly all actives have a fitted effect of over 50% in size). An outline of the steps:
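Compounds dissolved in DMSO were pin-transferred onto ERR cells that had been plated 6 h earlier, and cells were then incubated 18 h at 37 C; signal was luciferase luminescence via One-Glo.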

Experiment [15] is described as follows: qHTS assay to identify small molecule agonists of the estrogen related receptor (ERR) signaling pathway (AID 1224820). Also: % is scaled to controls: 0 for no effect and ±100 for the full control effect. An outline of the steps:
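An ERR cell line provided by NTP was seeded at 2,000 cells per well and allowed to settle for 6 h before compounds in DMSO were added. After 18 h at 37 C, luciferase activity was measured by One-Glo luminescence.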

For experiment [16], the system named is estrogen-related receptor alpha (ERRalpha) with PGC-1alpha coactivator, human. The experiment in a line: qHTS assay to identify small molecule antagonists of the estrogen related receptor signaling pathway with the pleiotropic PPARgamma coactivator (PGC) (AID 1224821; calls by dose curve). An outline of the steps: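 A PGC/ERR cell line supplied by NTP is seeded, allowed 6 h at 37 C, and treated with test compounds in DMSO for 18 h. Signal is then measured as luciferase luminescence using One-Glo.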

Experiment [17] is described as follows: qHTS assay to identify small molecule agonists of the estrogen related receptor signaling pathway with the pleiotropic PPARgamma coactivator (PGC) (AID 1224823). Also: % is scaled to controls: 0 for no effect and ±100 for the full control effect. An outline of the steps:
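Compounds dissolved in DMSO are added by pin tool to PGC/ERR cells that have settled for 6 h, and incubation continues 18 h at 37 C. Reporter output is measured as One-Glo luminescence.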

The structures appear in SMILES notation. Inconclusive results are not listed. A number with no mark means an inactive call. The source made the active and inactive calls. Unless noted, calls follow the shape of the dose curve; as a rule, active = well fitted curve in the direction sought with a large enough effect in the repeat runs; inconclusive = weak or mixed curves; inactive = no such curve, though single readings can be large; an effect the other way counts as inactive or inconclusive.

Sequence of Luciferin 4-monooxygenase (Photinus pyralis) (P08659 whole entry, looked up): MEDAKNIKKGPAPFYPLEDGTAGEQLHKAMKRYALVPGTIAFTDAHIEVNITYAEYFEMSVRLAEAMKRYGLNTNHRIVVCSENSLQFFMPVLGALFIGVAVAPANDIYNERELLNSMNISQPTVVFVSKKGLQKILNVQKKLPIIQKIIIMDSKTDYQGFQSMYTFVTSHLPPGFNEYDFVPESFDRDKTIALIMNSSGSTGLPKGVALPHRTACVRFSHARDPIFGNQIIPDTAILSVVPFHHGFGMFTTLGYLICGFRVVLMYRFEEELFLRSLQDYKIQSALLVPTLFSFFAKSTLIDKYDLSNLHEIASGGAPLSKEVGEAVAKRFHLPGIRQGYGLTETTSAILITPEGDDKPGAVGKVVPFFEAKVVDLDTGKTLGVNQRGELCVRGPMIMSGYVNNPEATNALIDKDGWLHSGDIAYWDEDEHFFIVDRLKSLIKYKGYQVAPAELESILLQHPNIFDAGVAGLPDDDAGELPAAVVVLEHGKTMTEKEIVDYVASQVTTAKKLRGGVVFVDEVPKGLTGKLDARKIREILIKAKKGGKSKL
Sequence of Nuclear receptor subfamily 1 group I member 3 (Homo sapiens) (Q14994 whole entry, looked up): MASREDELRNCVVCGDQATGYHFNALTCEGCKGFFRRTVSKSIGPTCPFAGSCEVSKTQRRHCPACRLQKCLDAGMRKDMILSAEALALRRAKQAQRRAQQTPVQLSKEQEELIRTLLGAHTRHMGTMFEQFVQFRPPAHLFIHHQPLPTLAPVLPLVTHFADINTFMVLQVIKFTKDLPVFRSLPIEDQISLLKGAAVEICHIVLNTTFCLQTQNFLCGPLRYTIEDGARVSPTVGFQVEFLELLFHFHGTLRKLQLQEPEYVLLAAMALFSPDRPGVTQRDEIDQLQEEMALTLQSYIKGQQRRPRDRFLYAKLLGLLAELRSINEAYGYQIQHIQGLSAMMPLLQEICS

Turning to `COc1cccc([C@H](O)C2CCN(CCc3ccc(F)cc3)CC2)c1OC`, the result in experiment [1] and in experiment [2] was inactive. For the same molecule, the Potency result in [3], in experiment [4], in [5], in experiment [6], in experiment [7] and in [8] was “inactive” each time.
Turning to `CC(C)CC(C)(C)C`, the molecule was classed as inactive in [1] and in experiment [2]. The Potency entry in experiment [3], in experiment [5], in [6], in [7] and in experiment [9] was “inactive” throughout. Also, the Potency in experiment [10] was 63.4 µM (active).
Consider `CC1=CC(=C(c2ccc(N)cc2)c2ccc(N)cc2)C=CC1=N`, for which the activity, negative = inhibition was -2.67% [at 8.39 µM] in experiment [2] and 3.44% [at 8.39 µM] in experiment [9]. Moreover, the figures for the activation in experiment [3] and in experiment [10] were -1.68% [at 8.36 µM] and -0.508% [at 8.39 µM], respectively. In addition, the activity change, negative = inhibition in experiment [5] was -4.83% [at 10.5 µM]. Further, in [6], the viability change, negative = cytotoxic is -5.57% [at 8.39 µM]. Besides, the activity change, negative = cytotoxicity in experiment [7] is -13.7% [at 8.39 µM]. Moreover, in experiment [11], the Potency is 2.76 µM (active).
`O=Cc1ccc(Cl)c([N+](=O)[O-])c1`: the Potency result in [12], in [5], in experiment [6], in experiment [7], in [9] and in [10] was “inactive” each time. In addition, the Potency result in experiment [13] is “inactive”. Further, in [1], the outcome was inactive.
Regarding `NCCOCCOCCN`, in experiment [1], the outcome was inactive. In addition, the Potency result in experiment [4], in experiment [5], in [6], in experiment [7], in experiment [9] and in experiment [10] was “inactive” each time. Besides, the Potency result in experiment [8] and in experiment [11] was “inactive” each time.
`O=C(O)c1ccccc1-n1cc(C(=O)O)c(=O)c2cc(Nc3c(F)cc(F)cc3Cl)c(Cl)cc21`: the result in experiment [1] and in experiment [2] was inactive. The Potency entry in [3], in experiment [4], in [5], in experiment [6], in experiment [7] and in experiment [9] was “inactive” each time. The Potency entry in experiment [10] and in experiment [8] was “inactive” throughout.
Take `CC(C)CCCCCCCOC(=O)c1ccc(C(=O)OCCCCCCCC(C)C)c(C(=O)OCCCCCCCC(C)C)c1`: the result in [1] was inactive. In addition, the Potency result in [4], in experiment [5], in [6], in [7], in experiment [10] and in [8] was “inactive” throughout. Besides, the Potency entry in experiment [13] is “inactive”.
Consider `O=C1CCCN1CCO`, for which the molecule was classed as inactive in experiment [1]. The Potency entry in experiment [3], in experiment [4], in experiment [5], in [6], in experiment [7] and in experiment [10] was “inactive” throughout. Also, in experiment [8], the Potency result was “inactive”.
`O=C(Cl)c1ccc(F)c(Cl)c1`: the outcome in experiment [1] was inactive. In addition, the Potency entry in [3], in [4], in [5], in experiment [6], in experiment [7] and in experiment [9] was “inactive” throughout. Also, the Potency result in experiment [10] and in experiment [8] was “inactive” each time.
For the molecule `COc1ccc(C(=O)Nc2ccccc2)cc1[N+](=O)[O-]`, the molecule was called inactive in experiment [1]. Moreover, the Potency in [3] and in [10] was 30.9 µM (active) in each case. Further, the Potency entry in experiment [6], in [7] and in experiment [9] was “inactive” throughout.
In the case of `NC(=O)c1ccccc1C(N)=O`, the figures for the Potency in experiment [12] and in experiment [9] were 34.8 µM (active) and 30.8 µM (active), respectively. For the same molecule, in experiment [1], the molecule was called inactive. Moreover, the Potency entry in experiment [4], in experiment [6], in experiment [7], in experiment [10] and in [13] was “inactive” throughout.
Turning to `CC(C)(C)NCC(O)COc1ccc(NC(=O)NC2CCCCC2)cc1` (stereo not given), the molecule was called inactive in experiment [1] and in [2]. In addition, the Potency result in experiment [4], in experiment [5], in experiment [6], in experiment [7] and in [8] was “inactive” throughout.
Regarding `Clc1cc(Cl)c2c(c1)N=C1CCCCCN1C2`, the call in [1] and in [2] was inactive. Moreover, the Potency result in [4], in [6], in [7], in [8] and in [11] was “inactive” each time.
`C=C[Si](OCC)(OCC)OCC`: the Potency entry in experiment [12], in experiment [4], in experiment [6], in experiment [7] and in experiment [8] was “inactive” each time. Further, in experiment [1], the result was inactive.
For `COc1ccnc2c1CCCCC2S(=O)c1nc2ccccc2[nH]1` (stereo not given), the molecule was classed as inactive in experiment [1] and in [2]. Further, the Potency entry in experiment [4], in experiment [6], in experiment [7] and in experiment [8] was “inactive” each time. The Potency in [10] was 23.7 µM (active).
Consider `CO[C@@H]1[C@@H](O[C@@H]2O[C@H](C)[C@@H](O[C@H]3C[C@@](C)(O)[C@@H](O)[C@H](C)O3)[C@H](N(C)C)[C@H]2O)[C@@H](CC=O)C[C@@H](C)[C@@H](O[C@@H]2CC[C@H](N(C)C)[C@@H](C)O2)/C=C/C=C/C[C@@H](C)OC(=O)C[C@H]1OC(C)=O`, for which the result in experiment [1] and in experiment [2] was inactive. Moreover, the Potency result in experiment [3], in experiment [4], in experiment [5], in [6], in experiment [7] and in experiment [9] was “inactive” each time. In addition, in experiment [10], the Potency result is “inactive”.
Regarding `Oc1ccc(CCNCCCCCCNCCc2ccccc2)cc1O`, the outcome in experiment [1] and in experiment [2] was inactive. For the same molecule, the Potency entry in experiment [3], in experiment [5], in experiment [6], in experiment [7], in [10] and in [8] was “inactive” each time. Moreover, the Potency entry in experiment [11] and in experiment [13] was “inactive” each time.
With `CC1=C(C)C(=O)C(CCCCC#CCCCC#CCO)=C(C)C1=O`, the call in [1], in experiment [2], in [15], in experiment [16] and in experiment [17] was inactive. In addition, the Potency entry in experiment [3], in experiment [5], in [6], in [7], in experiment [9] and in [8] was “inactive” in each case. In [13], the Potency result is “inactive”. The Potency is 12.8 µM (active) in experiment [14] and 23.7 µM (active) in [4].
